Molecules are shown by their SMILES. Compounds without any hit were thinned out: in the full panel of roughly 79,000, 15% have a hit. Values without a mark were called inactive. Calls of active or inactive are those of the source. Rule as the data show it: active = growth inhibition above about 70%; inactive = the rest.

Assay [1] in a line: NCI Yeast Anticancer Drug Screen. Data for the rad50 strain (AID 155).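 Also: 0% = growth of vehicle-only cultures of the same strain.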 As to conditions: S. cerevisiae rad50 strain growth inhibition, active compounds read high. A digest of the protocol:
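Growth of the mutant yeast was measured after compound exposure and referenced to vehicle-treated cultures.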

A short description of assay [2]: NCI Yeast Anticancer Drug Screen. Data for the mec2-1 strain (AID 157). As to conditions: S. cerevisiae mec2-1 strain, active compounds read high. A digest of the protocol:
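Each compound was tested on mec2-1 yeast, a strain altered in DNA damage repair or cell cycle control. Growth inhibition is reported relative to vehicle.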

Assay [3] in a line: NCI Yeast Anticancer Drug Screen. Data for the sgs1 mgt1 strain (AID 161).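 Also: 0% = growth of cultures given vehicle only.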 As to conditions: S. cerevisiae sgs1 mgt1 strain, active compounds read high. Summed up: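 Genetically altered yeast, compound exposure, growth inhibition relative to vehicle.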
The nature of assay [4]: NCI Yeast Anticancer Drug Screen. Data for the cln2 rad14 strain (AID 165).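 Also: 0% = growth equal to vehicle treated cultures.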 The conditions noted are these: S. cerevisiae cln2 rad14 strain, active compounds read high. Summed up: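 Test compounds were added to cln2 rad14 yeast cultures; inhibition of growth was then determined by comparison with vehicle treatment.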
Assay [5] is described as follows: NCI Yeast Anticancer Drug Screen. Data for the bub3 strain (AID 167). The conditions noted are these: S. cerevisiae bub3 mutant strain, active compounds read high. Summed up:
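Whole-cell yeast assay. The mutant strain was incubated with compounds, and growth inhibition was determined by comparison with vehicle-treated cells.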

A short description of assay [6]: NCI Yeast Anticancer Drug Screen. Data for the mlh1 rad18 strain (AID 175). As to conditions: S. cerevisiae mlh1 rad18 strain growth inhibition, active compounds read high. Summed up:
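Inhibition values reflect reduced growth of mutant yeast versus vehicle-treated controls following compound exposure; the mutations affect DNA damage repair.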

The mark [7] stands for this setting: at 5.0 µM (retest, dose inferred, filed as 0.5).
Setting [8] is: at 50.0 µM (retest, dose inferred, filed as 5.0).

`N#CC(=C1C=CC(=NO)C=C1)c1cccc2ccccc12`: the growth inhibition in assay [1] (setting [7]) was 36%; in assay [1] (setting [8]), 91% (active); in assay [1] (at 50.0 µM), 93.2% (active); in assay [2] (setting [7]), 15%; in assay [2] (setting [8]) it was 94% (active); in assay [2] (at 50.0 µM), 95.5% (active). In addition, the growth inhibition was 39% in assay [3] (setting [7]); 92% (active) in assay [3] (setting [8]); 93.1% (active) in assay [3] (at 50.0 µM); 3% in assay [4] (setting [7]); 91% (active) in assay [4] (setting [8]); 90.2% (active) in assay [4] (at 50.0 µM). Moreover, the growth inhibition was 5% in assay [5] (setting [7]); 91% (active) in assay [5] (setting [8]); 96.2% (active) in assay [5] (at 50.0 µM); 28% in assay [6] (setting [7]); 91% (active) in assay [6] (setting [8]); 87.8% (active) in assay [6] (at 50.0 µM).
For the compound `Cc1ccc(NCCNCCO)c2c(=O)c3ccccc3sc12`, the growth inhibition is 27% in assay [1] (setting [7]); 99% (active) in assay [1] (setting [8]); 99.5% (active) in assay [1] (at 50.0 µM); 9% in assay [2] (setting [7]); 100% (active) in assay [2] (setting [8]); 99.6% (active) in assay [2] (at 50.0 µM). Besides, the growth inhibition was 9% in assay [3] (setting [7]); 100% (active) in assay [3] (setting [8]); 99.2% (active) in assay [3] (at 50.0 µM); 8% in assay [4] (setting [7]); 99% (active) in assay [4] (setting [8]); 99.4% (active) in assay [4] (at 50.0 µM). For the same compound, the growth inhibition in assay [5] (setting [7]) is 11%; in assay [5] (setting [8]), 99% (active); in assay [5] (at 50.0 µM), 99.5% (active); in assay [6] (setting [7]), 25%; in assay [6] (setting [8]) it was 99% (active); in assay [6] (at 50.0 µM) it was 99.5% (active).
`O=C1O/C(=C(/Cl)c2c3ccccc3cc3ccccc23)c2ccccc21`: the growth inhibition was -22% in assay [1] (setting [7]); 95% (active) in assay [1] (setting [8]); 81.1% (active) in assay [1] (at 50.0 µM); -13% in assay [2] (setting [7]); 92% (active) in assay [2] (setting [8]); 80.2% (active) in assay [2] (at 50.0 µM). Further, the growth inhibition in assay [3] (setting [7]) is -15%; in assay [3] (setting [8]) it was 96% (active); in assay [3] (at 50.0 µM) it was 82.3% (active); in assay [4] (setting [7]) it was -4%; in assay [4] (setting [8]) it was 94% (active); in assay [4] (at 50.0 µM), 68.7%. Further, the growth inhibition in assay [5] (setting [7]) is -25%; in assay [5] (setting [8]) it was 95% (active); in assay [5] (at 50.0 µM) it was 84.5% (active); in assay [6] (setting [7]), 27%; in assay [6] (setting [8]), 95% (active); in assay [6] (at 50.0 µM), 82.2% (active).
As for `O=[N+]([O-])c1cc2ccc(O)cc2c2ccccc12`, the growth inhibition was -1% in assay [1] (setting [7]); 89% (active) in assay [1] (setting [8]); 93.5% (active) in assay [1] (at 50.0 µM); -8% in assay [2] (setting [7]); 85% (active) in assay [2] (setting [8]); 94.2% (active) in assay [2] (at 50.0 µM). For the same compound, the growth inhibition in assay [3] (setting [7]) is 10%; in assay [3] (setting [8]), 86% (active); in assay [3] (at 50.0 µM) it was 96.3% (active); in assay [4] (setting [7]) it was -1%; in assay [4] (setting [8]), 60%; in assay [4] (at 50.0 µM) it was 95.2% (active). For the same compound, the growth inhibition in assay [5] (setting [7]) is -3%; in assay [5] (setting [8]), 86% (active); in assay [5] (at 50.0 µM) it was 96.2% (active); in assay [6] (setting [7]), -7%; in assay [6] (setting [8]) it was 91% (active); in assay [6] (at 50.0 µM), 93.7% (active).
For `Oc1c(Cl)ccc2cccnc12`, the growth inhibition in assay [1] (setting [7]) is 97% (active); in assay [1] (setting [8]), 98% (active); in assay [1] (at 50.0 µM), 92% (active); in assay [2] (setting [7]) it was 98% (active); in assay [2] (setting [8]) it was 99% (active); in assay [2] (at 50.0 µM) it was 93.8% (active). Moreover, the growth inhibition is 91% (active) in assay [3] (setting [7]); 80% (active) in assay [3] (setting [8]); 94.1% (active) in assay [3] (at 50.0 µM); 98% (active) in assay [4] (setting [7]); 97% (active) in assay [4] (setting [8]); 92.5% (active) in assay [4] (at 50.0 µM). Moreover, the growth inhibition in assay [5] (setting [7]) was 99% (active); in assay [5] (setting [8]) it was 99% (active); in assay [5] (at 50.0 µM), 92.8% (active); in assay [6] (setting [7]), 95% (active); in assay [6] (setting [8]) it was 98% (active); in assay [6] (at 50.0 µM) it was 91.7% (active).
On to `c1cc[c]([Sn]([S]c2cccc3cccnc23)([c]2ccccc2)[c]2ccccc2)cc1`, for which the growth inhibition was 100% (active) in assay [1] (setting [7]); 98% (active) in assay [1] (setting [8]); 96.3% (active) in assay [1] (at 50.0 µM); 100% (active) in assay [2] (setting [7]); 100% (active) in assay [2] (setting [8]); 98.7% (active) in assay [2] (at 50.0 µM). Further, the growth inhibition was 100% (active) in assay [3] (setting [7]); 99% (active) in assay [3] (setting [8]); 96.9% (active) in assay [3] (at 50.0 µM); 99% (active) in assay [4] (setting [7]); 99% (active) in assay [4] (setting [8]); 94.2% (active) in assay [4] (at 50.0 µM). Moreover, the growth inhibition in assay [5] (setting [7]) is 99% (active); in assay [5] (setting [8]), 99% (active); in assay [5] (at 50.0 µM) it was 99% (active); in assay [6] (setting [7]), 100% (active); in assay [6] (setting [8]) it was 99% (active); in assay [6] (at 50.0 µM), 98.1% (active).
For `C=C(C#N)C(=O)OCC(CC)CC.C=C(C#N)C(=O)OCC(CC)CC.CS(C)=O.CS(C)=O.Nc1c(N=Nc2ccc(-c3ccc(N=Nc4cc(S(=O)(=O)[O-])c5ccccc5c4N)cc3)cc2)cc(S(=O)(=O)[O-])c2ccccc12.[Pt+2]`, the growth inhibition in assay [1] (setting [7]) is -13%; in assay [1] (setting [8]), 98% (active); in assay [1] (at 50.0 µM), 96.8% (active); in assay [2] (setting [7]), 6%; in assay [2] (setting [8]), 98% (active); in assay [2] (at 50.0 µM), 96.9% (active). Further, the growth inhibition in assay [3] (setting [7]) is 1%; in assay [3] (setting [8]), 97% (active); in assay [3] (at 50.0 µM), 96.5% (active); in assay [4] (setting [7]), -1%; in assay [4] (setting [8]), 98% (active); in assay [4] (at 50.0 µM), 95.8% (active). In addition, the growth inhibition in assay [5] (setting [7]) was 3%; in assay [5] (setting [8]) it was 98% (active); in assay [5] (at 50.0 µM), 92.9% (active); in assay [6] (setting [7]) it was -6%; in assay [6] (setting [8]), 97% (active); in assay [6] (at 50.0 µM) it was 96.5% (active).
Turning to `O=C1/C(=C/N2CCN(c3ccccc3)CC2)Cc2c(Cl)cccc21`, the growth inhibition is 13% in assay [1] (setting [7]); -2% in assay [1] (setting [8]); 77.3% (active) in assay [1] (at 50.0 µM); 7% in assay [2] (setting [7]); 91% (active) in assay [2] (setting [8]); 98.2% (active) in assay [2] (at 50.0 µM). Besides, the growth inhibition in assay [3] (setting [7]) was 7%; in assay [3] (setting [8]) it was 4%; in assay [3] (at 50.0 µM), 64.3%; in assay [4] (setting [7]) it was 64%; in assay [4] (setting [8]), 35%; in assay [4] (at 50.0 µM), 93.8% (active). For the same compound, the growth inhibition is -9% in assay [5] (setting [7]); 33% in assay [5] (setting [8]); 94.3% (active) in assay [5] (at 50.0 µM); 6% in assay [6] (setting [7]); 41% in assay [6] (setting [8]); 98.2% (active) in assay [6] (at 50.0 µM).
In the case of `CCCC/C=C1\CCC(CN2CCCCC2)C1=O` (stereo not given), the growth inhibition in assay [1] (setting [7]) is 44%; in assay [1] (setting [8]), 70% (active); in assay [1] (at 50.0 µM), 89.2% (active); in assay [2] (setting [7]) it was 40%; in assay [2] (setting [8]), 60%; in assay [2] (at 50.0 µM) it was 69.8%. In addition, the growth inhibition in assay [3] (setting [7]) is 75% (active); in assay [3] (setting [8]) it was 96% (active); in assay [3] (at 50.0 µM) it was 85.3% (active); in assay [4] (setting [7]) it was 59%; in assay [4] (setting [8]) it was 75% (active); in assay [4] (at 50.0 µM), 77.2% (active). For the same compound, the growth inhibition in assay [5] (setting [7]) is 84% (active); in assay [5] (setting [8]), 98% (active); in assay [5] (at 50.0 µM), 67.2%; in assay [6] (setting [7]), 56%; in assay [6] (setting [8]) it was 83% (active); in assay [6] (at 50.0 µM), 88% (active).
Turning to `CC1=C(c2ccccc2)C(=O)OC1=O`, the growth inhibition is 5% in assay [1] (setting [7]); 11% in assay [1] (setting [8]); 52.5% in assay [1] (at 50.0 µM); 2% in assay [2] (setting [7]); 0% in assay [2] (setting [8]); 2.7% in assay [2] (at 50.0 µM). The growth inhibition is 4% in assay [3] (setting [7]); 6% in assay [3] (setting [8]); -4.65% in assay [3] (at 50.0 µM); 0% in assay [4] (setting [7]); 3% in assay [4] (setting [8]); -28.4% in assay [4] (at 50.0 µM). Besides, the growth inhibition in assay [5] (setting [7]) is -2%; in assay [5] (setting [8]), 3%; in assay [5] (at 50.0 µM) it was 3.7%; in assay [6] (setting [7]), 13%; in assay [6] (setting [8]), 14%; in assay [6] (at 50.0 µM) it was -10.4%.

These data come from PubChem BioAssay (NCI).
